Assay results as given in ChEMBL document CHEMBL3433997, “St. Jude Leishmania screening dataset” (2016).

Each compound was assayed against Glucose transporter (Leishmania mexicana) (UniProt O61059) (assay: ST_JUDE_LEISH: Cytotoxicity at 2uM final concentration against transgenic Leishmania Mexicana promastigotes LmGT2 that are glucose transport deficient and complemented with the L. Mexicana glucose transporter 2. Activity is measured by DNA content using SYBR green in vitro).
Assay type: functional

Row | Compound | inhibition
1 | COC(=O)c1ccc(NC(=O)c2ccc(CCN3CCC(c4nc(COCC(F)(F)F)c(-c5ccc(F)cc5)o4)CC3)cc2)cc1 | 2.38%
2 | CC(C)Oc1ccc2ccccc2c1CNCCCCCCNCc1c(OC(C)C)ccc2ccccc12 | 50.6%
3 | COc1ccccc1C1CCN(C2CCC(NC(=O)/C=C/c3cc(F)c(F)cc3F)CC2)CC1 (stereo unspecified) | 2.21%
4 | CCCN(CCC)CCCN(CCCN(CCC)CCC)c1cc(C)nc(Nc2ccc(Cl)cc2)n1 | 2.52%
5 | CN1CCC(NC(=O)c2cccc(Nc3cc(Nc4cccc(Br)c4)ncn3)c2)CC1 | 2.65%
6 | Cc1c(Cc2ccccc2Br)cnc2nc(N)nc(N)c12 | 14.2%
7 | COc1ccc(CCn2c(=N)c(C(=O)NCc3ccccc3)cc3c(=O)n4cccc(C)c4nc32)cc1 | 7.48%
8 | Cc1cccc(-c2ccc(CNC3CCN(CC4Cn5c(=O)ccc6ccc(F)c4c65)CC3)cn2)c1 (stereo unspecified) | 1.89%
9 | Oc1ccc2[nH]c(-c3cccs3)nc2c1CN1CCC(O)(c2ccccc2)CC1 | 9.03%
10 | O=S(=O)(c1cc(Cl)sc1Cl)N(CCC(O)(C(F)(F)F)C(F)(F)F)Cc1cccc(O)c1 | 2.62%
11 | CCC(Cc1ccccc1)c1cc(O)c(Cc2ccc(-c3ccccc3)cc2)c(=O)o1 (stereo unspecified) | 0.95%
12 | CC(=O)Nc1cccc(C(=O)Nc2cccc(-c3ccc(-c4nc5cccc(C)c5[nH]4)cc3)c2)c1 | 4.99%
13 | COc1ccc(C2C(C(=O)Nc3ccc(C)cc3Br)c3ccccc3C(=O)N2C)cc1 (stereo unspecified) | 0.83%
14 | O=C(Nc1ccc(F)cc1)NC1CCN(c2ccnc3cc(Cl)ccc23)C1 (stereo unspecified) | -1.87%
15 | CC(=O)NCCCCC1NC2(C(=O)N(Cc3ccc(C(C)(C)C)cc3)c3ccccc32)C2C(=O)N(C3CCCCC3)C(=O)C12 (stereo unspecified) | -0.43%
16 | O=C(COC(=O)c1cccc(S(=O)(=O)N2CCc3ccccc32)c1)NNC(=O)c1cccs1 | 2.91%
17 | COc1ccccc1C1CCN(C2CCC(NC(=O)/C=C/c3cc(F)cc(C(F)(F)F)c3)CC2)CC1 (stereo unspecified) | 1.96%
18 | c1ccc(-c2nc(Nc3nc4ccccc4[nH]3)[nH]c2-c2ccccc2)cc1 | 4.43%
19 | COc1ccc(OC)c(NC(=O)CSc2nc(-c3ccccc3Cl)ns2)c1 | -1.15%
20 | Cc1noc(C)c1-c1cccc(CNCc2ccc(-c3cccc(-c4nc5cccc(C)c5[nH]4)c3)cc2)c1 | -4.14%
21 | N#Cc1ccc(C(=O)Nc2ccc(Cl)c(N3CCN(CCc4ccccc4)CC3)c2)cc1 | 7.85%
22 | O=C(Nc1ccc2c(c1)CCC2)c1ccc(N2CCN(c3ccncc3)CC2)cn1 | 14.7%
23 | CCCCN(C(=O)c1ccccc1Cl)c1nnc(-c2ccccc2C)s1 | 0.03%
24 | CC(C)NCc1cccc(-c2ccc(NC(=O)c3ccc(C#N)cc3)cc2)c1 | 10%
25 | CCN(CC)CCN(Cc1ccc(-c2ccc(C(F)(F)F)cc2)cc1)C(=O)Cn1c(SCc2ccc(F)c(F)c2F)nc(=O)c2c1CCC2 | 3.4%
26 | O=C(NC1CCC(CCN2Cc3ccc(Br)cc3C2)CC1)c1cccc(-c2cccnc2)c1 (stereo unspecified) | -1.16%
